{"source": "PubChem BioAssay (Tox21)", "note": "Active and inactive are the calls of the source. Calls follow the shape of the dose curve; as a rule, active = well fitted curve in the direction sought with a large enough effect in the repeat runs; inconclusive = weak or mixed curves; inactive = flat fitted curve, though single readings scatter. % is scaled to controls: 0 for no effect and ±100 for the full control effect."}
{"assay": "qHTS assay to test for compound auto fluorescence at 590 nm (red) in HEK293 cell free culture (AID 720683)", "details": "cell-free medium autofluorescence, Ex540/Em590 red; series mostly up to 91.3 µM; fluorescence, % of fluorescent control: at the top concentration", "source_text": "U.S. Tox21 Program National Center for Advancing Translational Sciences [NCATS] NIH Chemical Genomics Center [NCGC] U.S. Environmental Protection Agency [EPA] National Institutes of Environmental Health Sciences [NIEHS] National Toxicology Program [NTP] U.S. Food and Drug Administration [FDA] Tox21 Assay Overview: Compound auto fluorescence often interferes with screening of the compound library against various biological targets and signaling pathways. Some of these compounds may have fluorophoric properties. Such properties may interfere with the assay outputs resulting in false positives and/or negatives. To decrease such complications and ensure the compound activities are relevant in terms of biological response, the Tox21 10K compound library was screened for auto fluorescence. From the fluorophores used as reporter signals in our screening assays, the auto fluorescence equivalencies of compounds against three fluorophores have been evaluated: Triamterene, Fluorescein and Rose Bengal sodium for blue, green and red fluorescence, respectively. The fluorescence intensities were measured using Excitation/Emission wavelengths at 405/460nm, 485/535nm and 540/590nm for blue, green and red labels, respectively. This assay includes the red fluorescence data.\nTox21 Assay Protocol Summary: 5 uL of culture medium (DMEM containing 10% FBS) per well was dispensed into black wall/clear bottom 1536-well plates using a Multidrop Combi Dispenser (ThermoFisher Scientific, Waltham, MA). After 23 nL compound or DMSO vehicle was transferred into assay plate by a pintool work station (Kalypsys, San Diego, CA), fluorescence intensities in the assay plates were measured by an Envision (PerkinElmer, Shelton, CT) plate reader using three labels for measuring blue, green and red fluorescence at […] 460, 535 and 590nm respectively."}
{"smiles": "OCC1CC=CCC1", "note": "(stereo not given)", "fluorescence, % of fluorescent control": "0.096% (inactive)"}
{"smiles": "C[Si]1(C)O[Si](C)(C)O[Si](C)(C)O1", "fluorescence, % of fluorescent control": "-0.0409% (inactive)"}
{"smiles": "C(=C\\c1ccccc1)/CN1CCN(C(c2ccccc2)c2ccccc2)CC1", "fluorescence, % of fluorescent control": "-0.0283% [at 18.6 µM] (inactive)"}
{"smiles": "O=C(CCC1CCN(Cc2ccccc2)CC1)c1ccc2c(c1)NCCCC2", "fluorescence, % of fluorescent control": "-0.101% [at 46 µM] (inactive)"}
{"smiles": "CCCCCCCCSCCO", "fluorescence, % of fluorescent control": "-0.184% (inactive)"}
{"smiles": "CC(=O)Oc1ccc2c(c1)CC[C@@H]1[C@@H]2CC[C@]2(C)[C@@H](O)CC[C@@H]12", "fluorescence, % of fluorescent control": "-0.188% [at 46 µM] (inactive)"}
{"smiles": "CNCCCC1c2ccccc2C=Cc2ccccc21", "fluorescence, % of fluorescent control": "-0.009% [at 18.6 µM] (inactive)"}
{"smiles": "COCCOC", "fluorescence, % of fluorescent control": "0.0794% (inactive)"}
{"smiles": "CC(=O)OCC(=O)[C@@]12OC(C)(C)O[C@@H]1C[C@H]1[C@@H]3C[C@H](F)C4=CC(=O)C=C[C@]4(C)[C@@]3(F)[C@@H](O)C[C@@]12C", "fluorescence, % of fluorescent control": "0.389% [at 18.6 µM] (inactive)"}
{"smiles": "CO[C@H]1C=CO[C@@]2(C)Oc3c(C)c(O)c4c(O)c(c5c(c4c3C2=O)=NC2(CCN(CC(C)C)CC2)N=5)NC(=O)/C(C)=C\\C=C/[C@H](C)[C@H](O)[C@@H](C)[C@@H](O)[C@@H](C)[C@H](OC(C)=O)[C@@H]1C", "outcome": "inactive"}
{"smiles": "O=C(CS)OCCOC(=O)CS", "fluorescence, % of fluorescent control": "0.0008% (inactive)"}
{"smiles": "Nc1nc(Cl)nc2c1ncn2[C@@H]1O[C@H](CO)[C@@H](O)[C@@H]1F", "fluorescence, % of fluorescent control": "-0.0747% [at 46 µM] (inactive)"}
{"smiles": "CO/N=C1\\CN(c2nc3c(cc2F)c(=O)c(C(=O)O)cn3C2CC2)CC1CN", "note": "(stereo not given)", "fluorescence, % of fluorescent control": "-0.0203% [at 46 µM] (inactive)"}
{"smiles": "COC(=O)[C@@H]1CC2=CC(=O)CC[C@]2(C)[C@@]23O[C@@H]2C[C@@]2(C)[C@@H](CC[C@@]24CCC(=O)O4)[C@H]13", "fluorescence, % of fluorescent control": "0.212% [at 46 µM] (inactive)"}
{"smiles": "CCCCC(=O)O[C@]1(C(=O)CO)[C@@H](C)C[C@H]2[C@@H]3CCC4=CC(=O)C=C[C@]4(C)[C@@]3(F)[C@@H](O)C[C@@]21C", "fluorescence, % of fluorescent control": "0.0485% (inactive)"}
{"smiles": "C[N+](C)(C)CCOC(N)=O", "fluorescence, % of fluorescent control": "-0.0201% [at 46 µM] (inactive)"}
{"smiles": "C=C(C)C(=O)OCCOC(=O)CC(C)=O", "fluorescence, % of fluorescent control": "0.115% (inactive)"}
{"smiles": "C=CCOC(=O)/C=C\\C(=O)OCC=C", "fluorescence, % of fluorescent control": "-0.0674% [at 95.7 µM] (inactive)"}
{"smiles": "CN1CCCN=C1/C=C/c1cccs1", "fluorescence, % of fluorescent control": "-0.397% [at 46 µM] (inactive)"}
{"smiles": "Brc1cc(-c2ccc(Br)c(Br)c2Br)cc(Br)c1Br", "fluorescence, % of fluorescent control": "0.001% [at 46 µM] (inactive)"}
{"smiles": "CCC1(C)CC(=O)NC1=O", "note": "(stereo not given)", "fluorescence, % of fluorescent control": "-0.0274% [at 46 µM] (inactive)"}
{"smiles": "NC(=O)Nc1ccc(Cl)c(Cl)c1", "fluorescence, % of fluorescent control": "-0.319% (inactive)"}
{"smiles": "CCCOCCOCCO", "fluorescence, % of fluorescent control": "-0.344% (inactive)"}
{"smiles": "c1cnc2c(n1)CCCC2", "fluorescence, % of fluorescent control": "-0.0051% (inactive)"}
{"smiles": "CC(C)CCCCCCOC(=O)CCCCC(=O)OCCCCCCC(C)C", "fluorescence, % of fluorescent control": "-0.0777% (inactive)"}
{"smiles": "CCN(Cc1cccc(S(=O)(=O)O)c1)c1ccc(C(=C2C=CC(=[N+](CC)Cc3cccc(S(=O)(=O)[O-])c3)C=C2)c2ccccc2)cc1", "fluorescence, % of fluorescent control": "-0.0244% (inactive)"}
{"smiles": "CC(=O)CC(c1ccc([N+](=O)[O-])cc1)c1c(O)c2ccccc2oc1=O", "note": "(stereo not given)", "fluorescence, % of fluorescent control": "-0.0043% [at 18.6 µM] (inactive)"}
{"smiles": "Nc1ccc(C(=O)OCCCOC(=O)c2ccc(N)cc2)cc1", "fluorescence, % of fluorescent control": "0.0218% (inactive)"}
{"smiles": "CCn1cc(C(=O)O)c(=O)c2cc(F)c(N3CCNCC3)nc21", "fluorescence, % of fluorescent control": "-0.252% [at 18.6 µM] (inactive)"}
{"smiles": "CCN(CC)CCNC(=O)c1ccc(NC(C)=O)cc1", "fluorescence, % of fluorescent control": "-0.433% [at 46 µM] (inactive)"}
{"smiles": "CCCCC(CC)COC(=O)COc1ccc(Cl)cc1C", "note": "(stereo not given)", "fluorescence, % of fluorescent control": "0.0801% (inactive)"}
{"smiles": "CCCCC(CC)CNCC(CC)CCCC", "note": "(stereo not given)", "fluorescence, % of fluorescent control": "-0.268% (inactive)"}
{"smiles": "C[C@@H]1C[C@H]2[C@@H]3CCC4=CC(=O)C=C[C@]4(C)[C@@]3(F)[C@@H](O)C[C@]2(C)[C@@]1(O)C(=O)CO", "fluorescence, % of fluorescent control": "-0.318% [at 95.7 µM] (inactive)"}
{"smiles": "COc1cc2c(cc1OC)-c1cc(=Nc3c(C)cc(C)cc3C)n(C)c(=O)n1CC2", "fluorescence, % of fluorescent control": "-0.198% [at 46 µM] (inactive)"}
{"smiles": "CNC(=S)NC", "fluorescence, % of fluorescent control": "0.0118% (inactive)"}
{"smiles": "O=C(OCCOCCO)c1ccccc1Nc1cccc(C(F)(F)F)c1", "fluorescence, % of fluorescent control": "-0.579% [at 18.6 µM] (inactive)"}
{"smiles": "Cc1cc2nc3ccc(=[N+](C)C)cc-3sc2cc1N", "fluorescence, % of fluorescent control": "-0.0104% [at 46 µM] (inactive)"}
{"smiles": "CC(CCO)CCc1ccccc1", "note": "(stereo not given)", "fluorescence, % of fluorescent control": "-0.24% (inactive)"}
{"smiles": "CCOC(=O)/C=C/C(=O)O", "fluorescence, % of fluorescent control": "-0.163% (inactive)"}
{"smiles": "COc1ccc(CCC(=O)c2c(O)cc(O[C@@H]3O[C@H](CO)[C@@H](O)[C@H](O)[C@H]3O[C@@H]3O[C@@H](C)[C@H](O)[C@@H](O)[C@H]3O)cc2O)cc1O", "fluorescence, % of fluorescent control": "0.0924% (inactive)"}
